Measurements: PubChem BioAssay AID1851 (National Center for Advancing Translational Sciences (NCATS), 2009)
Several values for one entry are separate records, joined by “and”; a condition that tells them apart may be missing. Equal values may be shown once. In all, about 16,000 compounds went through this assay and about 2,600 (16%) were called active. About 20% were inconclusive and are not listed. Calls come from the whole dose curve; as a rule, active = well fitted curve in the direction sought with a large enough effect; inconclusive = small, poorly fitted or top-dose-only effect, or effect the other way; inactive = no such curve, though single readings can be large or run the other way. Only a sample is shown.

Biological target: Cytochrome P450 2D6 (Homo sapiens) (UniProt P10635)
Sequence (P10635 whole entry, looked up): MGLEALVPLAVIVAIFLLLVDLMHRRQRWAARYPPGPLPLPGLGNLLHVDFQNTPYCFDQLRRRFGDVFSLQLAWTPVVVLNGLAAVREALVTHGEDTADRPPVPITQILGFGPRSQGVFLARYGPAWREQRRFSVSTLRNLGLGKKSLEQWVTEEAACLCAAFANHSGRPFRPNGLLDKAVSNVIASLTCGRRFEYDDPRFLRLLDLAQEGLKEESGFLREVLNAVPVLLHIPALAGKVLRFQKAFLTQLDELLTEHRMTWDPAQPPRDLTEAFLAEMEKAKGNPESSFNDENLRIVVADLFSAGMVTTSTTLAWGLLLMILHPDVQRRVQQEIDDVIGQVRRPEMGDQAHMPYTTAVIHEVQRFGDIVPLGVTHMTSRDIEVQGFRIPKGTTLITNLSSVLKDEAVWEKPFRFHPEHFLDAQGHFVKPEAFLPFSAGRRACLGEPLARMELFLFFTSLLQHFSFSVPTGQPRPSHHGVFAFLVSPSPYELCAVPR
Test: Cytochrome panel assay with activity outcomes
Conditions: recombinant CYP, pro-luciferin dealkylation, luminescence, p450-cyp2d6; series mostly up to 57.1 µM; activity, negative = inhibition: at the top concentration
% is set by controls: 0 for no effect and ±100 for the full control effect.

Row | SMILES | activity, negative = inhibition | AC50
1 | CC(=O)Nc1ccc(C#Cc2ccc(NC(C)=O)cc2)cc1 | 1.93% (inactive) | 
2 | O=S(=O)(c1ccccc1)N1CN2CN(C1)CN(S(=O)(=O)c1ccccc1)C2 | 2.33% [at 11.4 µM] (inactive) | 
3 | CC[C@H](C)N(C)C(=O)c1cc2ccccc2c(-c2ccccc2Cl)n1 | 8.23% (inactive) | 
4 | CC/C(O)=C(\C#N)c1nnc2n1CCCCC2 | -19.9% (inactive) | 
5 | O=C(NCC1CCCO1)/C(=C\c1ccco1)NC(=O)c1ccccc1 (configuration not stated) | 3.99% (inactive) | 
6 | Cc1cc(Cl)ccc1OCC(=O)NCc1ccncc1 |  | 2.82 µM (active)
7 | C=C(C)[C@@H]1CC=C(C(=O)O)CC1 | -8.58% (inactive) | 
8 | C(=Nc1cnc2ccccc2c1)c1ccc2ccccc2n1 | 1.16% [at 11.4 µM] (inactive) | 
9 | O=C(N/N=C/c1ccc([N+](=O)[O-])s1)c1ccccc1Br | -20.2% (inactive) | 
10 | Cc1ccc(-n2c(O)cnc2Nc2nc(C)cc(C)n2)cc1 |  | 12.6 µM (active)
11 | O=c1c(-c2ccc(O)cc2)coc2cc(O)cc(O)c12 | 6.84% (inactive) | 
12 | CN(C/C=C\c1ccccc1)Cc1cccc2ccccc12 |  | 0.251 µM (active)
13 | COC(=O)c1ccc(NC(=O)C2CCCCC2C(=O)O)cc1 (configuration not stated) | -39% (inactive) | 
14 | C[C@H]1O[C@@H](CC(=O)O)Cc2c1c(O)c1c(O)cc(-c3cc(=O)c4c(=O)c5c(c(=O)c=4c3=O)C[C@H](CC(=O)O)O[C@@H]5C)c(O)c1c2O | -3.88% [at 11.4 µM] (inactive) | 
15 | CN1CCN(CCc2ccc(Cl)c(Cl)c2)CC1 |  | 12.6 µM (active)
16 | Cc1ccc(NS(=O)(=O)c2ccc(OCC(=O)Nc3cccc([N+](=O)[O-])c3)c(C)c2)cc1 | -97.9% (inactive) | 
17 | CCn1c(O)c(/C=N/N=C2CCCC2)c2ccc(C3=NNC(=O)CC3)cc21 | 7.62% (inactive) | 
18 | Oc1c(CN2CCOCC2)cc(-c2ccccc2)cc1CN1CCOCC1 |  | 12.6 µM (active)
19 | COc1ccccc1-c1cncnc1NCc1cccc(C)c1 |  | 20 µM (active)
20 | COC(=O)[C@@H]1[C@@H]2C[C@H]3c4[nH]c5ccccc5c4CCN3C[C@@H]2CC[C@@H]1OS(=O)(=O)O | -18.5% [at 11.4 µM] (inactive) | 
21 | COc1cnc(-c2ccccc2)nc1Oc1cccc(C)c1 | 22.2% (inactive) | 
22 | COc1cccc2c1C(=O)c1c(O)c3c(c(O)c1C2=O)C[C@](O)(C(=O)CO)C[C@H]3O[C@@H]1C[C@H](N)[C@H](O)[C@H](C)O1 | -14.4% [at 25.6 µM] (inactive) | 
23 | COc1ccc(C[C@@H]2c3cc(OC)c(OC)cc3CC[N@+]2(C)CCC(=O)OCCCCCOC(=O)CC[N@@+]2(C)CCc3cc(OC)c(OC)cc3[C@H]2Cc2ccc(OC)c(OC)c2)cc1OC | -15.6% [at 25.6 µM] (inactive) | 
24 | COC(=O)NCC(c1cccnc1)N1CCN(c2ccccc2OC)CC1 (configuration not stated) | -15.4% (inactive) | 
25 | COC(=O)[C@@]1(Cc2ccc(F)cc2)[C@H]2c3cc(C(=O)N4CCCC4)n(Cc4cccc5ccccc45)c3C[C@H]2CN1C(=O)c1ccccc1 | -0.395% (inactive) | 

Row | SMILES | activity, negative = inhibition | AC50
26 | COc1ccccc1CN1CCC2(CC1)CCN(C(=O)c1cccn1C)CC2 |  | 3.98 µM (active)
27 | C/C=C\C1=C(CO)C(=O)C2O[C@]2(CC=C(C)C)C1=O (some centres not stated) | 0.497% [at 11.4 µM] (inactive) | 
28 | CN[C@@H]1[C@H](O[C@@H]2O[C@H](CO)[C@@H](N)[C@H](O)[C@@H]2O)O[C@H]2C[C@@H](N)[C@@H](O[C@H]3[C@@H](O)[C@H](O)[C@H](N)C[C@@H]3N)O[C@H]2[C@H]1O | 5.28% [at 25.6 µM] (inactive) | 
29 | O=C(CCCn1c(=S)[nH]c2ccc(Br)cc2c1=O)NCC1CCCO1 (configuration not stated) | -8.4% (inactive) | 
30 | OC[C@@H]1O[C@@H](n2cnc3cncnc32)[C@@H](O)[C@H]1O | -2.03% (inactive) | 
31 | CCCCCC1=C2CNC(Cc3ccccc3)(C(=O)OC)C=C2C(C)C1=O (configuration not stated) |  | 12.6 µM (active)
32 | O=C(NNC(=O)c1cc2cc3ccccc3nc2s1)c1cccc(Cl)c1 | 15.3% (inactive) | 
33 | CO[C@]1(NC(=O)Cc2cccs2)C(=O)N2C(C(=O)O)=C(COC(N)=O)CS[C@H]21 | 0.942% [at 25.6 µM] (inactive) | 
34 | CC1(C)CC(NC(=O)c2ccc3c(c2)OCO3)CC(C)(C)N1 | -9.2% (inactive) | 
35 | O/N=C/c1cc(Cl)ccc1OCc1cccc2ccccc12 |  | 15.8 µM (active)
36 | CN(C)c1ccc(-c2nc(NCCc3cnc[nH]3)c3ccccc3n2)cc1 |  | 7.94 µM (active)
37 | CCn1c(CC(=O)Nc2ccc(C)cc2)nnc1SCC(=O)Nc1nc(C)cs1 | -7.36% (inactive) | 
38 | Cc1cc(C)cc(NC(=O)N2CCCC2C(=O)Nc2ccc(-n3cnnn3)c(C)c2)c1 (configuration not stated) | 1.05% (inactive) | 
39 | COC1(OC)N=C(NC(=O)Nc2ccccc2)C2(C#N)C(c3ccccc3)C12C#N (configuration not stated) | 0.403% (inactive) | 
40 | C[C@](N)(Cc1ccc(O)c(O)c1)C(=O)O | -0.0132% (inactive) | 
41 | CCCCC/C=C\C[C@H](O)/C=C\c1cccc(C[C@H](O)CCCCO)n1 | -6.38% (inactive) | 
42 | CCn1cc(C(=O)O)c(=O)c2cc(F)c(N3CCNCC3)nc21 | 6.39% [at 25.6 µM] (inactive) | 
43 | CCCC[C@@H]1C[C@H]1C(NC(=O)c1cccs1)c1ccccc1C(F)(F)F (some centres not stated) | 2.19% (inactive) | 
44 | COC(=O)C/C=C\[C@@H](C)[C@@H](/C=N\O[C@@H](C)c1cc(-c2c(C)cc(C)cc2C)no1)NS(=O)(=O)c1ccc(C)cc1 | 10.9% [at 11.4 µM] (inactive) | 
45 | Cn1c(C(=O)N2COCC2(C)C)cc2c(=O)n3ccccc3nc21 | 9.88% (inactive) | 
46 | O=C1C(CCS(=O)c2ccccc2)C(=O)N(c2ccccc2)N1c1ccccc1 (configuration not stated) | 2.11% [at 25.6 µM] (inactive) | 
47 | NC(=O)NC(=O)CSc1nnc(-c2ccco2)n1Cc1ccccc1 | -6.49% (inactive) | 
48 | COc1ccc2c(c1)C(=O)N(c1ccccc1)C(=O)C2 | 6.59% (inactive) | 
49 | C[C@@H](C(=O)NCCc1c[nH]c2ccccc12)[C@H]1C[C@]1(C)[C@H](NC(=O)OCc1ccccc1)c1ccccc1 |  | 2 µM (active)
50 | CC(C)c1ccc2c(c1)C(c1ccc(N3CCOCC3)cc1)=NNC(c1cccs1)=N2 |  | 7.08 µM (active)

Row | SMILES | activity, negative = inhibition | AC50
51 | COc1ccccc1NC(=O)Cn1cncc1-c1ccc([N+](=O)[O-])cc1 | -5.83% (inactive) | 
52 | CS(=O)(=O)Nc1cccc(-c2ccc3ncnc(N4CCNCC4)c3c2)c1 | 3% (inactive) | 
53 | Cc1ccccc1CNc1ncnc2c1ncn2[C@@H]1O[C@@H](CO)[C@H](O)[C@@H]1O | -5.35% (inactive) | 
54 | CS(=O)(=O)N1CCC[C@@]2(CCN(c3ccccn3)C2)C1 | -4.03% (inactive) | 
55 | N#Cc1cc2[nH]c(=O)c(=O)[nH]c2cc1[N+](=O)[O-] |  | inactive
56 | O=C(Oc1ccccc1)N1CCC2(CC1)CCN(c1ncccn1)CC2 | -7.02% (inactive) | 
57 | CC1=NN(c2ccc(C)cc2C)C(=O)C1C(c1ccccc1)C1C(=O)N(c2ccc(C)cc2C)N=C1C (configuration not stated) | -4.48% (inactive) | 
58 | Cc1ccccc1OCCNC(=S)Nc1ccccc1 | -6.27% (inactive) | 
59 | O=C(O)CSCCc1ccccc1 | -0.751% [at 11.4 µM] (inactive) | 
60 | CC(=O)Nc1ccc(S(=O)(=O)NC(CC(=O)NCCCN2CCOCC2)C(C)C)cc1 (configuration not stated) | -17.2% (inactive) | 
61 | CN(C)C(=C(C#N)C#N)N1CCN(c2ccc(Cl)c(Cl)c2)CC1 |  | 1.12 µM (active)
62 | CC(=O)c1cc(C#N)c(Oc2ccc(F)cc2)nc1C | 8.22% (inactive) | 
63 | C[C@@H](c1ccccc1)N1C(=O)[C@H]2[C@H]3[C@H](O)[C@H](O)C/C(=N/OC[C@@H](O)COCc4ccco4)[C@H]3CC[C@@H]2C1=O | -0.906% [at 11.4 µM] (inactive) | 
64 | O=C(NCCCN1CCCCCC1)[C@@H](c1ccccc1)C1CCCCC1 |  | 0.631 µM (active)
65 | Cc1cc(=O)c2c(O)c(O)ccc2o1 | -8.29% (inactive) | 
66 | COc1ccc(CNc2nc(-c3ccccc3CN(C)C)nc3ccccc23)c(OC)c1 |  | 10 µM (active)
67 | Cc1noc(C)c1-c1nccc(N(C)C)n1 | 9.87% (inactive) | 
68 | CC(C)=NO[C@@H](C)CN1CCCCc2nc(C)c(C)cc21 |  | 2.51 µM (active)
69 | Cc1nc2cc(NC(=O)CSc3nc4c(C)cccc4cc3C#N)ccc2s1 | -18.2% (inactive) | 
70 | Cc1cc2nc(C)n(CCCN)c2cc1C | -23.3% (inactive) | 
71 | CCCn1nnnc1NC(=O)c1ccc(C)cc1Cl | 11.3% (inactive) | 
72 | COc1ccc(F)cc1S(=O)(=O)NC(Cc1ccccc1)C(N)=O (configuration not stated) |  | inactive
73 | O=C(c1cccc(F)c1)N1CCC2(CCN(Cc3ccccc3)CC2)CC1 |  | 7.94 µM (active)
74 | CCOC(=O)COc1cc(OCC(=O)OCC)c2c(=O)cc(-c3ccccc3)oc2c1 | 32.3% (inactive) | 
75 | O=C(CSc1ccc(C(F)(F)F)cc1[N+](=O)[O-])Nc1ccccc1 | -20.2% (inactive) | 

Row | SMILES | activity, negative = inhibition | AC50
76 | CN(C(=O)COc1cccc(Br)c1)C1CCS(=O)(=O)C1 (configuration not stated) | 1.67% (inactive) | 
77 | O=C(NC12CC3CC(CC(C3)C1)C2)N1CCN(c2nc(-c3ccccc3)cs2)CC1 | 3.04% (inactive) | 
78 | CCOC(=O)c1cnc(N(C)C)nc1SC(=N)N | -3.04% [at 11.4 µM] (inactive) | 
79 | CCOc1ccc(Cl)cc1CNCCNCCO |  | 11.2 µM (active)
80 | Cc1nc2c(c(-c3ccccc3)c1C#N)C(=O)c1ccccc1-2 | 15.6% (inactive) | 
81 | Cc1cc(C)c2[nH]c(=O)c(CN(Cc3ccco3)C(=O)c3cccs3)cc2c1 | -0.89% (inactive) | 
82 | CCOc1ccccc1C1C(C#N)=C(N)Oc2n[nH]c(CC)c21 (configuration not stated) |  | inactive
83 | COc1cc(-c2nnc(SCC(=O)Nc3ccc4c(c3)OCCO4)o2)cc(OC)c1OC | -14.4% (inactive) | 
84 | Cc1ccc2nc(NC(=O)CSCC(=O)OCC(=O)c3ccc(Br)cc3)sc2c1 | -12.5% (inactive) | 
85 | C[C@@H]1CC[C@H]2C(=O)N3[C@@H](CC[C@@H](C)[C@@H]3c3ccc(Br)cc3)C(=O)N2[C@@H]1c1ccc(Br)cc1 | -14.2% [at 11.4 µM] (inactive) | 
86 | CC(C)CO/N=C1/[C@H]2O[C@@H]2[C@@H](O)[C@H]2[C@H]1CCn1c(=O)n(C)c(=O)n12 | 1.5% [at 11.4 µM] (inactive) | 
87 | Nc1ncnc2c1ncn2[C@@H]1CCCO1 | -11.8% (inactive) | 
88 | O=C(Nc1ccc(-c2cn3ccccc3n2)cc1)c1cc(Br)ccc1O | -3.93% [at 11.4 µM] (inactive) | 
89 | O=[N+]([O-])c1ccc2ncccc2c1CCc1c([N+](=O)[O-])ccc2ncccc12 | -19.7% [at 11.4 µM] (inactive) | 
90 | CSc1nc(N)nc(SCC(=O)Nc2ccc(Cl)cc2)c1C#N |  | 2.24 µM (active)
91 | NC(N)=NC[C@@H]1CCCCCCN1 | 5.74% [at 11.4 µM] (inactive) | 
92 | CCCC/C=C/C(NC(=O)c1ccccc1)c1ccccc1 (configuration not stated) | -12.9% (inactive) | 
93 | C/C(CCN1CCCCc2nc(C)c(C)cc21)=N\O[C@@H](C)c1cn([C@H](CO)Cc2ccccc2)nn1 | -8.6% [at 11.4 µM] (inactive) and -9.25% [at 11.4 µM] (inactive) | 
94 | CCOC(=O)Nc1nc(-c2ccccc2)c(C)s1 | 1.52% [at 11.4 µM] (inactive) | 
95 | COc1ccc(N(CC(=O)NCc2cccc(OC)c2)S(=O)(=O)c2c(C)noc2C)cc1 |  | 14.1 µM (active)
96 | O=c1[nH]c(=S)[nH]nc1Cc1ccccc1 | 4.49% (inactive) | 
97 | COc1ccc(Oc2nc3ccccc3nc2C(F)(F)F)cc1 | -2.66% (inactive) | 
